Test results reported in PubChem BioAssay (EPA / NIEHS).
Calls of active or inactive are those of the source. The calls were made as follows: active = hit-call score of the fitted dose curve at least 0.9, where 1 is the maximum; inactive = score below 0.9.

Each compound was assayed on growth arrest and DNA damage 45 (GADD45A), GADD45A (gene 1647) (assay: LTEA_HepaRG_GADD45A: Life Technologies and Expression Analysis (LTEA) Assay for growth arrest and DNA damage 45 (GADD45A) using HepaRG (AID 2283458)). Settings: mRNA level, 48 h; actives raise or lower the signal.
Experimental: LTEA_HepaRG is a cell based, multiplexed-readout assay that uses HepaRG, a human liver cell line, with measurements taken at 48 hours after chemical dosing on a 96-well plate.LTEA_HepaRG_GADD45A is one of 102 assay component(s) measured in the LTEA HepaRG cell culture assay. It is a marker of Oxidative Stress.Data from the assay component LTEA_HepaRG_GADD45A was analyzed into 1 endpoint. This assay endpoint, LTEA_HepaRG_GADD45A, was analyzed with bidirectional fitting relative to DMSO as the negative control and baseline of activity. Using a type of inducible reporter, measures of mRNA induction for gain or loss-of-signal activity can be used to understand regulation of transcription factor activity. To generalize the intended target to other relatable targets, this assay endpoint is annotated to the cell cycle intended target family, where the subfamily is Oxidative Stress.
A total of 1060 chemcials from the ToxCast library were tested in eight-point concentration-response experiments. Cell culture and cytotoxicity assays were conducted at Thermo Fisher Scientific's Custom Services facility (Madison, WI). A single lot of human HepaRG cells (Thermo Fisher Scientific, Frederick, MD) was used for the cell culture experiments. 96-well format collagen type I coated plates of human HepaRG cells were prepared using established methods. Briefly, cryopreserved HepaRG cells were thawed, plated at a density of approximately 100,000 cells/well in HepaRG Thaw, Plate, and General Purpose media (HPRG770, Thermo Fisher Scientific), and incubated for 48 hours. 0.5% DMSO was selected as vehicle control to balance the requisite need of DMSO in HepaRG cultures to maintain differentiation (for example, baseline metabolism, proportions of hepatocytes vs. cholangiocytes), while enabling further hepatic receptor pathway activation (for example, PXR and CAR) in response to chemical exposure. 48 hours after plating, the culture medium was replaced with HepaRG Serum-Free Incudtion Media. Cells were exposed to each test chemical in duplicate and maintained in CO2 incubators for another 48 hours. Chemical plates were thawed to room temperature and 200x concentrations of treatment groups were prepared. 8-point conentration-reponse curves were made with the highest exposure at 100 uM, followed by half-log dilutions, all in 0.5% DMSO. Each test plate contained variouse controls, induction positive controls (1mM phenobarbital), cytotoxicity positive controls ([…] aflatoxin B1), vehicle controls (0.5% DMSO), and total lysis controls (0.5% DMSO). Cell morphology images were taken using an Essen IncuCyte FLR automated microscope, with six 96-well plates imaged in about 24 minutes. Images were captured and exported and JPEG files. Spent culture media was transfered to black-well plates for the LDH assay, and remaining media was sorted at -80 C for later use. Cells were treated with RLT buffer and frozen until shipped for gene expression analysis. Total RNA was isolated from the cell suspension in 75 uL of Buffer RLT (Qiagen, Germantown, MD 20874) by Quintiles/Expression Analysis (Durham, NC) using a custom isolation procedure. Total RNA from each plate well was transferred to a preamplification plate. Fluidigm's 96.96 Dynamic ArrayTM (Fluidigm, Amsterdam, the Netherlands) technology was used for gene expression analyses by quantitative reverse transcription polymerase chain reaction (qRT-PCR, performed by Quintiles/Expression Analysis, Durham, NC)89. Standard TaqManTM Assays (Applied Biosystems/ThermoFisher Scientific, Foster City, CA) were used to assess the expression of 93 genes selected based on their selectivity and sensitivity to important hepatic receptors known to be modulated by environmental chemicals; importance in human hepatocyte functionality; and hepatotoxicity. […]
Cn1sc(Cl)cc1=O was tested, and the outcome was “inactive”. With C[C@]12CCC(=O)C[C@@H]1CC[C@@H]1[C@@H]2CC[C@]2(C)[C@@H](O)CC[C@@H]12 the AC50 was 0.00162 µM (active). In the case of CCC(=O)C(CC(C)N(C)C)(c1ccccc1)c1ccccc1 (stereo not given), the outcome is reported as “inactive”. In the case of Oc1cccc2cccnc12, the outcome is reported as “inactive”. With CCCCCCCCc1ccc(O)cc1 the outcome was “inactive”. With NC(=O)O the outcome was “inactive”. For O=c1[nH]c(=O)[nH]c(=O)[nH]1, the outcome was “inactive”. In the case of CCOP(=S)(OCC)Oc1nc(Cl)c(Cl)cc1Cl, the outcome is reported as “inactive”. For CC(C)(C)CC(C)(C)c1ccc(O)cc1, the AC50 was 81.5 µM (active). C[C@@H]1C[C@@H]([C@H](O)CC2CC(=O)NC(=O)C2)C(=O)[C@@H](C)C1 was tested, and the AC50 was 50 µM (active). CN(C)N=O was tested, and the outcome was “inactive”. CC(C)(OO)c1ccccc1 was tested, and the outcome was “inactive”. With CC(=O)[O][Hg][c]1ccccc1 the AC50 was 16.3 µM (active). With O=C(Nc1ccc2[nH]ccc2c1)c1cc2cc(F)ccc2n1Cc1cccc(F)c1 the AC50 was 20.7 µM (active). In the case of O=C1C2(Cl)C3(Cl)C4(Cl)C(Cl)(Cl)C5(Cl)C3(Cl)C1(Cl)C5(Cl)C24Cl (stereo not given), the outcome is reported as “inactive”. For O=C(O)C(F)(F)C(F)(F)C(F)(F)C(F)(F)C(F)(F)C(F)(F)C(F)(F)C(F)(F)C(F)(F)C(F)(F)F, the outcome was “inactive”. With CCN1CCC2(CC1)COc1cc3c(cc12)N(C(=O)c1ccc(-c2ccc(-c4nnc(C)o4)cc2C)cc1)CC3 the AC50 was 75.3 µM (active). In the case of CCOP(=S)(OCC)SCSP(=S)(OCC)OCC, the AC50 is reported as 0.0566 µM (active). In the case of C=CC(=O)OCCCCCC(C)C, the outcome is reported as “inactive”. For Cc1ccccc1N, the outcome was “inactive”. For O=C(O)C(F)(F)C(F)(F)C(F)(F)C(F)(F)C(F)(F)C(F)(F)F, the outcome was “inactive”. With ClCC(Cl)CCl the outcome was “inactive”. In the case of ClC1(Cl)C2(Cl)C3(Cl)C4(Cl)C(Cl)(Cl)C5(Cl)C3(Cl)C1(Cl)C5(Cl)C24Cl (stereo not given), the outcome is reported as “inactive”. In the case of C=C(C)C(=O)[O][Sn]([CH2]CCC)([CH2]CCC)[CH2]CCC, the AC50 is reported as 0.314 µM (active). For O=[N+]([O-])c1ccc(O)c([N+](=O)[O-])c1, the AC50 was 11.5 µM (active). In the case of CC(C)(c1ccccc1)c1ccc(O)c(C(C)(C)c2ccccc2)c1, the outcome is reported as “inactive”. CCC(C)(C)c1ccc(O)c(C(C)(C)CC)c1 was tested, and the outcome was “inactive”. For O=C(O)C(Cl)(Cl)Cl, the outcome was “inactive”. COc1cc(-c2ccc(N)c(OC)c2)ccc1N was tested, and the outcome was “inactive”. With CC(C)(C)c1cc(O)ccc1O the outcome was “inactive”.
